Compound activity (PubChem)
KB-3-1 cytotox – KB-3-1 parental cell cytotoxicity. KB-3-1 viability, CellTiter-Glo ATP luminescence, 72 h. Potency, µM (series often up to 46.1 µM), most hits filed as cytotoxic. 400,000 compounds, 1.4% hits. AID 1347075; note: % is set by controls: 0 for no effect and ±100 for the full control effect; nearly all actives have a fitted effect of over 60% in size
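Multi-concentration cytotoxicity screen in KB-3-1 cells grown in DMEM lacking phenol red with 10% FBS. After 72 h at 37 °C with compound, ATP-dependent luminescence was recorded.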
KB-V1 MDR tox – KB-V1 MDR subline cytotoxicity; Potency, µM (highest dose often 46.1 µM), usual class: cytotoxic; 400,000 compounds, 3.4% hits; KB-V1 MDR cells viability, CellTiter-Glo, 72 h; note: % is set by controls: 0 for no effect and ±100 for the full control effect; nearly all actives have a fitted effect of over 60% in size
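Cells of the MDR subline KB-V1 are plated, dosed with compound at multiple concentrations, and incubated 72 h at 37 degrees C; CellTiter-Glo is then added and luminescence read after 10 min.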
HT1080 IDH1KD tx – toxicity to HT-1080 IDH1 knockdown cells (counter line); HT-1080 IDH1 knockdown viability, ATP luminescence, 48 h; Potency, µM (highest dose often 46.1 µM), for the others: at the top dose activity, negative = toxicity, most hits filed as cytotoxic; 360,000 compounds, 2% hits;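 note: 0% = DMSO wells and -100% = cell-free medium wells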
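After a 2 h attachment period, IDH1KD HT-1080 cells took pin-transferred compound for 48 h at 37 °C; ATP-based luminescence after 10 min room-temperature reagent incubation reported viability.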
S2 tox – reduces viability in counter-screen for ATXN expression inhibitors; S2 cells (HEK-293 line with an ATXN2-luciferase reporter) viability, CellTiter-Fluor protease fluorescence, 24 h; Potency, µM (series often up to 56.7 µM), actives largely listed as cytotoxic; 400,000 compounds, 0.49% hits; note: nearly all actives have a fitted effect of over 40% in size
ATXN2 expr inh – ATXN2 expression inhibition; AID 1745845; HEK-293 ATXN2-luciferase reporter, luminescence, 24 h; 360,000 compounds, 0.72% hits; Potency, µM (doses to about 57 µM), without a hit: at the highest dose activity change, negative = inhibition, hits mostly inhibitors; note: % is set by controls: 0 for no effect and ±100 for the full control effect; nearly all actives have a fitted effect of over 55% in size
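ATXN2-luciferase reporter cells (luciferase flanked by upstream and downstream ATXN2 gene portions) were treated 24 h at 37 °C with compounds at up to 57 uM. SteadyGlo luminescence gave expression; GF-AFC fluorescence gave viability.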
HT1080-NT tox – kills 2HG-producing HT-1080-NT fibrosarcoma cells; HT-1080-NT fibrosarcoma viability, CellTiter-Glo ATP luminescence, 48 h; Potency, µM (doses to about 46.1 µM), inactives show at the top dose activity, negative = less viability, most hits filed as cytotoxic; 360,000 compounds, 1.6% hits; AID 686970;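 note: NT is the 2HG producing partner of a matched IDH1 knockdown line; 0% = DMSO-treated cells and -100% = media-only wells without cells; nearly all actives have a fitted effect of over 55% in size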
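HT-1080-NT; 750 cells/well; 5% FBS RPMI; 48 h compound, 37 degrees C; CellTiter-Glo luminescence; curve fitting and curve-class assignment.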
Starred values were filed as active, the others as inactive; i = inactive; ? = inconclusive; . = no result given; ! = not confirmed by another sample; [ ] = remark or other dose. The list is not random: actives were taken first. Their share in the collection is about 6.2%. Calls come from the whole dose curve; as a rule, active = well fitted curve in the direction sought with a large enough effect; inconclusive = small, poorly fitted or top-dose-only effect, or another doubt; inactive = no such curve, though single readings can be large; an effect the other way counts as inactive or inconclusive. Potency is the fitted concentration of half-maximal effect.

SMILES | KB-3-1 cytotox | KB-V1 MDR tox | HT1080 IDH1KD tx | S2 tox | ATXN2 expr inh | HT1080-NT tox
COC(=O)c1cc(C)cc(=O)o1 | i | i | 12% | i | -13% | 4%
CCc1cc(-c2nnn(CCC3COCCO3)c2CC)ccc1-c1cn(CCc2c[nH]c3ccccc23)nn1 (centres undefined) | i | i | ? | i | -67% | -35%
CC(Oc1ccc(F)cc1)C(=O)N1CCC(c2nc3ccccc3s2)CC1 (centres undefined) | i | 8.2µM* | . | ? | ? | .
Cc1cc(NC(=O)CSc2nnc(-c3c[nH]c4ccccc34)n2-c2ccc(Cl)cc2)no1 | i | i | 11µM* | ? | -3% | -3%
CCCCNC(=O)c1cc2c(=O)n3cccc(C)c3nc2n(CCN2CCOCC2)c1=N | i | 10µM* | 16% | i | -5% | 6%
C=CCN1C(=O)/C(=C/c2ccc(OCC(=O)O)cc2)S/C1=N/c1nccs1 | i | i | -2% | i | 2% | -4%
Cc1ccc(NC(=O)CSc2nc(-c3ccco3)cc(C(F)(F)F)n2)cc1C | 4.1µM*! | 4.1µM* | 2.5µM* | i | -2% | 10µM*
COc1ccc(-n2cc(-c3ccccc3)[nH]c2=S)c(OC)c1 | 16µM* | i | ? | i | -23% | ?
CC1CCc2c(sc3ncnc(N4CCOCC4)c23)C1 (centres undefined) | i | 15µM* | ? | i | 18% | ?
Cc1cnc(SCc2ccccn2)nc1C1CCCN(C(=O)c2coc3c2C(=O)CCC3)C1 (centres undefined) | . | . | . | i | . | .
Cc1ccccc1C(=O)N/N=C/c1ccc(Sc2ccccn2)o1 | i | 21µM* | 0% | i | -1% | -9%
COc1cc(C2N(c3ccccc3)CCN2c2ccccc2)ccc1OC(C)=O | i | i | 6% | i | 39% | 10%
CN(C)c1nc2cc3c(cc2cc1CN(CC1CCCO1)C(=O)c1cccc(F)c1)OCO3 (centres undefined) | . | . | . | i | . | .
COc1cccc(CNC(=O)COC(=O)c2ccc(C(=O)c3ccccc3)cc2)c1 | i | i | ? | i | -8% | -3%
CCOc1ccc(/C=C2\SC(=O)N(CCNC(=O)C3COc4ccccc4O3)C2=O)cc1OC (centres undefined) | i | 16µM* | -4% | ? | ? | -4%
COc1ccc(C(=O)N/N=C/c2ccccc2OC(=O)c2ccccc2)cc1 | 18µM* | 13µM* | 4.1µM* | ? | -33% | 4.6µM*
COc1ccc(CCN(C(=S)Nc2ccccc2)C2CC(=O)N(c3ccccc3)C2=O)cc1 (centres undefined) | i | i | -5% | i | -9% | -3%
Cc1ccc(OCC(=O)Nc2ccc(OCc3cc(=O)n4ccsc4n3)cc2)cc1 | i | i | . | i | -5% | .
CCCCNC(=S)NNC(=O)CCn1nc(C)c(Br)c1C | i | i | 1.1µM* | i | 1% | 0.89µM*
CCc1nc(SCC(=O)N2CCN(c3ccccc3)CC2)c2oc3ccccc3c2n1 | i | 13µM* | -17% | ? | -39% | 7%
CCOc1ccc(C[C@H]2NC(=O)CCSSC[C@@H](C(=O)N3CCC[C@H]3C(=O)N[C@@H](CCCN)C(=O)NCC(N)=O)NC(=O)[C@H](CC(N)=O)NC(=O)[C@H]([C@@H](C)O)NC(=O)[C@H]([C@@H](C)CC)NC2=O)cc1 | . | . | . | i | . | .
CN1CCN(S(=O)(=O)c2cccc(C(=O)NC3CCCC3)c2)CC1 | i | i | 16% | i | 9% | -2%
COc1ccc(NC(=O)c2oc3ccccc3c2NC(=O)C2CC2)cc1 | i | 10µM* | -24% | i | -9% | 6%
C(=C\c1ccccn1)/c1ccccc1 | ? | i | . | . | . | .
Cc1cccc(-n2c(SCc3ccc(C#N)cc3)nnc2-c2c[nH]c3ccccc23)c1 | ? | 3.3µM* | ? | ? | ? | ?
CC(=O)OC1CCC2(C)C(CCC3C4CC=C(C(C)=O)C4(C)OC(=O)CC32)C1 (centres undefined) | 23µM* | ? | 10µM* | 2.5µM* | . | ?
CCOC(=O)c1ccc(NC(=O)c2nc(SC(C)C)ncc2Cl)cc1 | i | i | . | i | -24% | .
Cc1nc2ncnn2c(N2CCCC(C(=O)Nc3ccccc3Br)C2)c1C (centres undefined) | i | 10µM* | -26% | i | -35% | -18%
